These compounds were tested on Falciformispora senegalensis CBS197.79 (assay: growth relative to untreated control; higher = less inhibition, active = 20 or less). Conditions: 25 µM.
Outline: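 For each test, a hyphal fragment suspension of M. mycetomatis MM55 or F. senegalensis CBS197.79 was prepared in colourless RPMI 1640 with L-glutamine and MOPS at 68–72% transmission at 660 nm. Exposure to compound at 100 or 25 µM ran for 7 days at 37 °C in 96-well plates, followed by viability reading with MTS (2 h, 490 nm) or resazurin (600 nm). Growth corresponds to metabolic activity relative to the untreated growth control after correction of both with a blank of medium and dye.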

**Q.** Which growth does the source give for `COc1ccc(-n2nc(C)c3c2NC(=O)CC3c2ccccc2OCc2ccc(F)cc2)cc1` (configuration not stated) here?
**A.** The growth was 82.5% (inactive).

**Q.** With `CCC(C)n1ncn(-c2ccc(N3CCN(c4ccc(OCC5COC(Cn6cncn6)(c6ccc(Cl)cc6Cl)O5)cc4)CC3)cc2)c1=O` (configuration not stated) as the compound, how does the growth read?
**A.** The growth was 37.2% (inactive).

**Q.** With `CN(c1ncc2nc(Nc3cc(Cl)cc(C(F)(F)F)c3)n(C3CCNCC3)c2n1)C1CC1` as the compound, how does the growth read?
**A.** The growth was 90.9% (inactive).

**Q.** For `COc1ccc(CCNc2nccc(-c3cc(Cl)cc(C(F)(F)F)c3)n2)cc1`, which growth is on record?
**A.** Its growth is 87.1% (inactive).

**Q.** Which growth does the source give for `Cc1cc(C(=O)N2CCOc3c(cc(-c4csc5ccccc45)cc3OCCc3ccccn3)C2)n(C)n1` here?
**A.** The growth was 90.1% (inactive).

**Q.** Which growth does the source give for `FC(F)(F)c1cc(Cl)cc(Nc2nc3cnc(NC4CCOCC4)nc3n2C2CCNCC2)c1` here?
**A.** The growth was 93.9% (inactive).

**Q.** For `CN(C)C1CC(NC(=O)c2ccc(Nc3nccc(-c4ccc(Cl)c(C(F)(F)F)c4)n3)cc2)C1` (configuration not stated), which growth is on record?
**A.** Its growth is 96.6% (inactive).

**Q.** Which growth does the source give for `CCN(CC)CCNC(=O)c1ccc(NC(=O)c2cc3c(C)nn(-c4ccc(Cl)cc4)c3s2)cc1` here?
**A.** Its growth is 58.4% (inactive).

**Q.** Which growth does the source give for `OCCN1CCN(CCCN2c3ccccc3Sc3ccc(C(F)(F)F)cc32)CC1` here?
**A.** Its growth is 1.11% (active).

**Q.** With `O=C1CN(C(=O)CCC2CCCC2)C(c2ccc(F)cc2)c2cc(Cl)ccc2N1` (configuration not stated) as the compound, how does the growth read?
**A.** The growth was 71.2% (inactive).

**Q.** `CC(C)(C)c1nc(-c2cccc(NS(=O)(=O)c3c(F)cccc3F)c2F)c(-c2ccnc(N)n2)s1` was tested. Which growth did it give?
**A.** Its growth is 101% (inactive).

**Q.** How did the growth turn out when `CN[C@@H]1[C@H](O)[C@H](NC)[C@H]2O[C@@]3(O)C(=O)C[C@@H](C)O[C@H]3O[C@@H]2[C@H]1O` was run?
**A.** Its growth is 105% (inactive).
